# Bioassay records as filed in PubChem.
# Shown are actives, neighbours in structure and some others; about 4.5% of the full set was active somewhere.
# GDH-TPI counter: GDH-TPI coupled enzyme inhibition counter-screen | AID 588335 | inhibition, % at 4.8 µM | hit rate 1.2% among 360,000 | GDH-TPI coupled enzyme counterscreen, NADH absorbance; in the data active = inhibition above about 30%
# FBA Mtb inh: Mtb fructose-bisphosphate aldolase inhibition. AID 588726. purified M. tuberculosis FBA, fluorescence read-out. hit rate 2.3% among 360,000. P9WQA3. inhibition, % at 1 µM; in the data active = inhibition above about 27%
# Target sequence (P9WQA3 whole entry, looked up): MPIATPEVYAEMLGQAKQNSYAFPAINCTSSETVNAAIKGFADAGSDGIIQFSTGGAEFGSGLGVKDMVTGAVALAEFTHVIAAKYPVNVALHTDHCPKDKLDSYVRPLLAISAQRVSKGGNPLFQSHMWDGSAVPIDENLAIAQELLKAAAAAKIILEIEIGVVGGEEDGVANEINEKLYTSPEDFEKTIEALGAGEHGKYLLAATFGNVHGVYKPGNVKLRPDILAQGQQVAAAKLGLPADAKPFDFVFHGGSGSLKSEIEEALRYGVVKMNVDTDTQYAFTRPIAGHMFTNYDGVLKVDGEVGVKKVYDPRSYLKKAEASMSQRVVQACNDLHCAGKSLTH
# BJeLR lethal: kills HRASV12-expressing BJeLR cells; BJeLR (HRASV12) viability, CellTiter-Glo ATP luminescence, 48 h; AID 1554; hit rate 0.17% among 300,000; inhibition, % (concentration not given with the values); in the data active = inhibition above about 50%
# PrP 5UTR inh: suppresses PrP 5' UTR mRNA reporter expression. cell-based PrP 5' UTR mRNA reporter, plate reader. inhibition, % (no concentration beside the values). hit rate 0.35% among 340,000. AID 488862; in the data active = inhibition above about 52%
# PrPC TRFRET: reduces human prion protein on the cell surface | hit rate 0.43% among 370,000 | inhibition, % at 13.8 µM | P04156 | cell surface PrPC, TR-FRET read-out | AID 720596; in the data active = inhibition above about 24%
# PfHsp40 rescue: restores yeast growth despite PfHsp40 toxicity | S. cerevisiae expressing PfHsp40, growth rescue, ATP luminescence | growth rescue, % at 12.5 µM | hit rate 0.68% among 340,000 | AID 504582; in the data active = growth rescue above about 28%, passing the limit was not always enough;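 also: yeast W303a lacking pdr1 and pdr3 grown in galactose medium; growth measured after three days at 30 °C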
# A number is an active result; . = inactive; / = no result shown; + = active, no number.
SMILES,GDH-TPI counter,FBA Mtb inh,BJeLR lethal,PrP 5UTR inh,PrPC TRFRET,PfHsp40 rescue
CCc1nc(Nc2cccc(O)c2)c2oc3ccccc3c2n1,31,.,.,.,/,.
COc1ccc(/C=N/NC(=O)/C(=C/c2ccccc2)CCO)cc1,.,.,.,.,.,.
Cc1nc(N2CCOCC2)[nH]c(=O)c1C(O)C(Cl)(Cl)Cl (centres undefined),.,.,.,.,.,.
CCN(CC)c1ccc(/C=N/NC(=S)NC)c(O)c1,.,.,.,.,.,.
Cn1cc(C(=O)c2cccc(Cl)c2)cc1/C=N\O,.,.,.,.,.,30
Cc1cc(O)c(C(C)C)cc1N=Nc1ccccc1C(=O)O,.,.,.,.,.,.
CCCCN1C(=O)N2Cc3ccccc3C2CS1(=O)=O (centres undefined),/,/,/,/,.,/
CCN(CC)CCCNc1ccc(-c2nnc(-c3ccc(OCC(C)C)cc3)o2)cn1,.,+,.,.,.,.
CCOC(=O)c1cc2c(=O)n3cccc(C)c3nc2n(CC(C)C)c1=NC(=O)c1ccco1,.,+,.,.,.,.
COc1cccc(/C=N/NC(=S)Nc2cccnc2)c1,.,.,.,.,.,.
Nc1ncnc2c1c(-c1ccc(Oc3ccccc3)cc1)cn2C1CCCC1,.,.,/,.,.,.
O=C(O)C(Cc1ccccc1)n1c(=S)[nH]c2ccccc2c1=O (centres undefined),.,.,.,.,.,.
Clc1ccc2[nH]c3c(N4CCC5(CC4)OCCO5)ncnc3c2c1,/,/,.,/,/,/
COC(=O)c1sc(NC(=O)c2ccc([N+](=O)[O-])o2)c(C#N)c1C,32,.,.,.,.,.
Clc1cccc(-c2nc(-c3ccccn3)no2)c1,.,.,.,.,.,.
O=C(O)c1ccc(N/N=C/c2ccc(C(F)(F)F)cc2)cc1,.,.,.,.,.,.
Cc1ccsc1/C=N/NC(=O)c1nnn(-c2nonc2N)c1-c1ccccc1,38.2,.,.,.,.,.
Cc1cc(/C=C(\C#N)C(N)=O)c(C)n1-c1ccc(N2CCOCC2)c([N+](=O)[O-])c1,38,.,.,.,.,.
O=C1NCCC/C1=N\Nc1ccc(Br)cc1,37,.,.,.,.,.
CC(=O)/C(N=Nc1ccc(C(=O)O)cc1)=C(\C)O,.,.,.,.,.,.
COC(=O)C(Cc1ccc(O)cc1)NC(=O)C1CCN(S(=O)(=O)c2ccc(C)cc2)CC1 (centres undefined),.,.,.,.,.,.
O=C(O)COc1ccc2c(c1)O/C(=C\c1cccs1)C2=O,41.8,.,.,.,.,.
Cc1ccc(-c2nnc(SCC(=O)NN=Cc3c[nH]c4ccccc34)n2-c2ccccc2)cc1,/,/,/,/,.,/
CC(C)c1nnc(SCC(=O)NC2CCCC2)n1C,.,.,.,.,.,.
NC(=O)CC(NC(=O)c1ccccc1)c1ccc(N2CCN(c3ccccc3)CC2)c([N+](=O)[O-])c1 (centres undefined),.,.,.,.,.,.
SMILES,GDH-TPI counter,FBA Mtb inh,BJeLR lethal,PrP 5UTR inh,PrPC TRFRET,PfHsp40 rescue
CC(C)CC(=O)NC(Nc1ccc([N+](=O)[O-])cc1)C(Cl)(Cl)Cl (centres undefined),.,.,.,.,.,.
CCCCn1cnc2c(c(-c3ccccc3)c(-c3ccccc3)n2Cc2ccco2)c1=N,.,.,62,/,.,/
O=C(N/N=C/C=C\c1ccco1)c1ccccn1,35.5,.,.,.,.,.
O=C(NCc1cccnc1)Nc1cccc(C(F)(F)F)c1,.,.,.,.,.,.
CCOc1cc2[nH]c(=S)n(CCOC)c(=O)c2cc1OCC,33,.,.,.,.,.
O=C(CSc1ccc(-c2ccccn2)nn1)N1CCc2ccccc21,.,.,.,.,.,224
O=c1c(Cl)nc2cc(Cl)ccc2n1CCNc1ncc(C(F)(F)F)cc1Cl,.,.,88,.,/,.
C=CCN1[C@@H](C)COc2cc(N3CCSCC3)ccc2S1(=O)=O,/,/,/,/,.,/
COc1cc(OC)c(C(=O)Nc2ccc(C(=O)c3ccccc3)cc2)cc1OC,.,.,.,.,.,154.0
COc1cnn(-c2ccccc2)c(=O)c1SCc1ccc(Cl)cc1Cl,.,.,.,.,.,88.5
CNC(=O)c1ccc(Nc2nnc(-c3ccc(C(N)=O)cc3)c3ccccc23)cc1,38.8,.,.,.,.,.
C=CCn1c(=O)c2ccccc2n2c(SCC(=O)O)nnc12,.,.,.,.,.,.
CCCCn1c(=NC(C)=O)c(C#N)cc2c(=O)n3cccc(C)c3nc21,.,102.4,.,.,.,.
O=C(NNC(=O)c1ccncc1)Nc1ccc(N=Nc2ccccc2)cc1,36.6,.,/,.,.,.
O=C(COc1ccc2ccccc2c1Br)NNC(=O)Nc1ccccc1,.,.,.,.,.,.
O=C(NCc1cccnc1)/C(=C\c1ccc(-c2ccc(Cl)c(Cl)c2)o1)S(=O)(=O)c1ccccc1,31,.,.,.,.,.
CC(C)(C)N(Cc1cn(Cc2ccccc2)nn1)S(=O)(=O)c1ccc(N2CCCC2)cc1Br,/,/,/,/,.,/
O=C(CN1C(=O)NC2(CCCCC2)C1=O)Oc1ccc2ccc(=O)oc2c1,.,+,/,.,.,.
Cc1c(/C=N/NC(N)=O)c2ccccn2c1C(=O)c1ccncc1,56,.,.,/,.,.
Cc1cc(=O)oc2c3c(cc(OCC(=O)NCCCn4ccnc4)c12)OC(C)(C)CC3,.,+,.,.,.,.
COc1cc(/C=N/NC(=S)N/N=C/c2cc(OC)c(OC)c(OC)c2)cc(OC)c1OC,45,.,.,.,.,.
COc1ccc(CSc2nnc(SCC(=O)Nc3ccccc3-c3ccccc3)s2)cc1,/,/,/,/,.,/
CCOC(=O)c1cc2c(c(-c3cccc(-c4cc5ccccc5o4)c3)n1)[C@@H](CCO)N(S(=O)C(C)(C)C)C2 (some centres undefined),/,.,/,/,.,/
COc1cc2c(cc1OC)-c1cc(OCc3cccnc3)nc(=O)n1CC2,40,+,/,.,.,.
COc1ccc(N2CCN(c3oc(-c4ccc(OC)c(OC)c4)nc3C#N)CC2)cc1,.,.,.,.,.,.
COc1cccc(CCNC(=O)c2cc(COc3c(F)cccc3F)on2)c1,.,.,.,.,.,.
COc1ccc(C2CC(=O)C3=C(C2)Nc2ccccc2N(C(=O)C2CC2)C3c2cccnc2)cc1OC (centres undefined),.,.,.,/,.,.
N#Cc1c(-c2ccc(Cl)cc2)c(C#N)c(=O)n(N)c1N,33,.,.,.,.,.
O=C(CC1CC2CCC1C2)Nc1nc(-c2ccccn2)cs1 (centres undefined),.,.,.,.,.,438
CCCn1c(-c2cccc(F)c2)nc2c1c(=O)[nH]c(=O)n2Cc1ccccc1,.,.,.,.,.,.
